The source made the active and inactive calls. Calls come from the whole dose curve; as a rule, active = well fitted curve in the direction sought with a large enough effect; inconclusive = small, poorly fitted or top-dose-only effect, or another doubt; inactive = no such curve, though single readings can be large; an effect the other way counts as inactive or inconclusive.
Molecular target: Cytochrome P450 3A4 (Homo sapiens) (UniProt P08684)
Experiment: qHTS Assay for Activators of Cytochrome P450 3A4 (AID 885); note: nearly all actives have a fitted effect of over 65% in size
Details: recombinant CYP3A4, Luciferin-PPXE luminescence, 60 min; series mostly up to 57.1 µM; activity change, positive = activation: at the top concentration
Procedure, shortened: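 Human CYP3A4 (20 nM) with Luciferin-PPXE at 25 uM (its KM) in 200 mM KPO4; 10 min compound preincubation, then NADPH regeneration and 60 min reaction at RT. Luciferin read by luminescence; normalized to 57 uM ketoconazole full inhibition.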

Chain of Cytochrome P450 3A4 (Homo sapiens) (P08684 whole entry, looked up): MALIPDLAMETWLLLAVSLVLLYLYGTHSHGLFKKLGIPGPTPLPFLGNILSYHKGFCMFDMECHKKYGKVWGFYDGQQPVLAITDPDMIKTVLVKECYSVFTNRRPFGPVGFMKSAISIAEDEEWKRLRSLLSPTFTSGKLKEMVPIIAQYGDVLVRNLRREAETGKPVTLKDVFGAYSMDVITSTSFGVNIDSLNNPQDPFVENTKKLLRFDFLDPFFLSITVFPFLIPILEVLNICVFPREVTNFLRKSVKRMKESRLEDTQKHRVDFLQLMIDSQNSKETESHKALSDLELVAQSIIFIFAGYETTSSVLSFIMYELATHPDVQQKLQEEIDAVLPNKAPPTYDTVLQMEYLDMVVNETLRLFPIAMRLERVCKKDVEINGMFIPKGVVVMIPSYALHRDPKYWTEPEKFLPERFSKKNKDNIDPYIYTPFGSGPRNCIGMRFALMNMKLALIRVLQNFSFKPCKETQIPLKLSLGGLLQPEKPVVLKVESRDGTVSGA

Activity change, positive = activation, inactive:
COc1cc(-c2cc(=O)c3c(O)c(OC)c(OC)c(OC)c3o2)cc(OC)c1OC -38.3%, C#C[C@]1(O)CCC2C3CCC4=Cc5oncc5C[C@@]4(C)C3CC[C@@]21C (stereo not given in full) -78.4%, CC(=O)OC1CC2C(C)(C)C=CC(=O)[C@@]2(C)C2CC[C@@]3(C)C(c4ccoc4)OC(=O)C4OC43[C@]12C (stereo not given in full) -51.8%, CC1(C)CCC2(C(=O)O)CC[C@]3(C)C(=CCC4[C@]5(C)CCC(O)C(C)(C)C5C(O)C[C@]43C)C2C1 (stereo not given in full) -49.2%, CC1(C)C(=O)C2C[C@]3(O)C4=CC(=O)OC(c5ccoc5)[C@]4(C)CCC3[C@](C)(C2=O)C1CC(=O)O (stereo not given in full) -47.9%, Cc1cc(=O)oc2c(O)c(O)ccc12 -57.8%, C#C[C@@]1(O)CCC2C3CCC4=CC(=O)CCC4C3CC[C@@]21CC (stereo not given in full) -62.1%, C[C@@H]1CCC2[C@](C)(CO)C(O)CC[C@@]2(C)[C@@]12CC[C@](CO)(CCO)O2 (stereo not given in full) -45.2%, CC1(C)CCCC2(C)C3C(O)CC2(C)C(O)C31 (stereo not given) -44.5%, CC(=O)O[C@](C)(CCC=C(C)C)C1CC=C(C)CC1 (stereo not given in full) -51.2%, COc1ccc(C2Oc3cc(OC)cc(OC)c3CC2O)cc1 (stereo not given) -41.1%, COc1cccc(O)c1O -51.6%, CC1(C)C[C@@H]2C(=O)CCC3O[C@@]3(C)CCC21 (stereo not given in full) -55.3%, CC(=O)OCC(=O)[C@]1(O)C(C)CC2C3CCC4=CC(=O)C=C[C@@]4(C)[C@]3(F)C(O)C[C@@]21C (stereo not given in full) -34.1%, O=C1c2ccccc2C(=O)c2c(O)c(O)cc(O)c21 -46.9%, CC(=O)OC1CC(OC(C)=O)[C@]2(C)C(CC(=O)[C@]3(C)C2CC[C@@]2(C)C(C(=O)O)OC(=O)C4OC423)C1(C)C (stereo not given in full) -44.7%, COC1=CC(=O)C(C(=O)c2ccccc2)=CC1=O -42.3%, COc1ccc(C2CC(=O)c3c(O)cc(O)cc3O2)cc1O (stereo not given) -90.2%, COc1ccc(-c2coc3c(O)c(OC)ccc3c2=O)cc1 -51.2%, COC(=O)/C(=C1\OC(=O)C(c2ccccc2)C1=O)c1ccccc1 (stereo not given) -31.3%, COC(=O)C1OC(=O)C2O[C@@]23[C@]2(C)C(OC(C)=O)CC4C(C)(C)C(=O)CC[C@]4(C)C2CC[C@@]13C (stereo not given in full) -37.4%, O=c1c(O)c(-c2ccccc2)oc2cccc(O)c12 -32.7%, Cc1cc(O)c(C=O)c(O)c1C(=O)O -63.7%, O=C(NC1CCCCC1)NC1CCCCC1 -39.3%, CC1(C)OC2CC3C4CC(F)C5=CC(=O)C=C[C@@]5(C)[C@@]4(F)C(O)C[C@@]3(C)[C@]2(C(=O)CO)O1 (stereo not given in full) -44.5%, COC(=O)CC1C(C)(C)C2(O)OC34CC2C(=O)[C@@]1(C)C3CC[C@]1(C)C4=CC(=O)OC1c1ccoc1 (stereo not given in full) -46.9%, CC1CC2C3CCC4=CC(=O)C=C[C@]4(C)[C@@]3(Cl)C(O)C[C@]2(C)C1(OC(=O)c1ccco1)C(=O)CCl (stereo not given in full) -82%, S=c1ccss1 -37.3%, CC1(C)C(O)C=C[C@@]2(C)C1CC(=O)O[C@@]1(C)C3=CC(=O)OC(c4ccoc4)[C@]3(C)CCC21 (stereo not given in full) -53.1%, COc1ccc(-c2coc3cc(O)ccc3c2=O)c(OC)c1 -45.5%, COc1cc(O)cc(OC)c1OC -33.5%, CC1CC[C@@]23CCC4(C)[C@@]5(C)CCC6C(C)(C)C(O)CC[C@@]6(C)C5C=C[C@@]4(OC2=O)C3C1C (stereo not given in full) -81.5%, CC1(C)CC[C@]2(C(=O)O)CC[C@@]3(C)C(=CCC4[C@@]5(C)CCC(O)[C@@](C)(CO)C5CC[C@@]43C)C2C1 (stereo not given in full) -32.5%, COC(=O)c1cc(OC)c(=O)c2c(OC)c(OC)ccc2c1 -46.2%, COc1ccc(C2CC(=O)c3ccc(OC)cc3O2)cc1 (stereo not given) -30.3%, CCOC(=O)C(Cc1ccc(O)cc1)NC(C)=O (stereo not given) -42.8%, COc1ccc(C(=O)c2ccc(O)cc2)c(O)c1O -38.8%, CC(C)=CCOc1cc2oc(=O)ccc2cc1O -65.1%

Potency, inactive:
COc1ccc2c(c1OC)C(=O)O[C@H]2C1c2c(cc3c(c2OC)OCO3)CCN1C (stereo not given in full), O=c1cc(-c2ccccc2)oc2cccc(O)c12

System: not listed separately
Experiment: Confirmation and Secondary Assay for Modulators of Hemoglobin Beta Chain Splicing at IVS2 654 locus (AID 910);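 note: per-well total GFP intensity by laser scanning cytometry after 2-day treatment; % of control where 0% means no effect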
Details: HeLa EGFP-654 splicing reporter, GFP fluorescence, 48 h; series mostly up to 46.1 µM; activation (splicing correction): at the top concentration
Procedure, shortened: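 HeLa cells stably carrying EGFP interrupted by mutant beta-globin IVS2-654 intron (CMV-driven) were treated with compound for 2 days at 37C; corrected splicing was scored as total peak GFP intensity per well (488 nm excitation, 500-520 nm emission).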

Activation (splicing correction), inactive:
COc1cc(-c2cc(=O)c3c(O)c(OC)c(OC)c(OC)c3o2)cc(OC)c1OC 1.76% [at 38.3 µM], C#C[C@]1(O)CCC2C3CCC4=Cc5oncc5C[C@@]4(C)C3CC[C@@]21C (stereo not given in full) -9.49%, CC1(C)CCC2(C(=O)O)CC[C@]3(C)C(=CCC4[C@]5(C)CCC(O)C(C)(C)C5C(O)C[C@]43C)C2C1 (stereo not given in full) -1.36%, CC1(C)C(=O)C2C[C@]3(O)C4=CC(=O)OC(c5ccoc5)[C@]4(C)CCC3[C@](C)(C2=O)C1CC(=O)O (stereo not given in full) 0.165%, Cc1cc(=O)oc2c(O)c(O)ccc12 4.15% [at 38.3 µM], C#C[C@@]1(O)CCC2C3CCC4=CC(=O)CCC4C3CC[C@@]21CC (stereo not given in full) 1.94%, C[C@@H]1CCC2[C@](C)(CO)C(O)CC[C@@]2(C)[C@@]12CC[C@](CO)(CCO)O2 (stereo not given in full) -1.49% [at 38.3 µM], CC1(C)CCCC2(C)C3C(O)CC2(C)C(O)C31 (stereo not given) -0.663% [at 38.3 µM], COc1ccc2c(c1OC)C(=O)O[C@H]2C1c2c(cc3c(c2OC)OCO3)CCN1C (stereo not given in full) 3.23%, CC(=O)O[C@](C)(CCC=C(C)C)C1CC=C(C)CC1 (stereo not given in full) 0.186% [at 38.3 µM], COc1ccc(C2Oc3cc(OC)cc(OC)c3CC2O)cc1 (stereo not given) 1.31% [at 38.3 µM], COc1cccc(O)c1O 3.14% [at 38.3 µM], CC1(C)C[C@@H]2C(=O)CCC3O[C@@]3(C)CCC21 (stereo not given in full) -2.63% [at 38.3 µM], O=C1c2ccccc2C(=O)c2c(O)c(O)cc(O)c21 16.6%, CC(=O)OC1CC(OC(C)=O)[C@]2(C)C(CC(=O)[C@]3(C)C2CC[C@@]2(C)C(C(=O)O)OC(=O)C4OC423)C1(C)C (stereo not given in full) 8.62%, COC1=CC(=O)C(C(=O)c2ccccc2)=CC1=O 0.793% [at 38.3 µM], COc1ccc(-c2coc3c(O)c(OC)ccc3c2=O)cc1 -1.92% [at 38.3 µM], COC(=O)/C(=C1\OC(=O)C(c2ccccc2)C1=O)c1ccccc1 (stereo not given) 1.84% [at 38.3 µM], O=c1c(O)c(-c2ccccc2)oc2cccc(O)c12 0.204% [at 38.3 µM], Cc1cc(O)c(C=O)c(O)c1C(=O)O 3.79% [at 38.3 µM], O=C(NC1CCCCC1)NC1CCCCC1 2.99%, CC1(C)OC2CC3C4CC(F)C5=CC(=O)C=C[C@@]5(C)[C@@]4(F)C(O)C[C@@]3(C)[C@]2(C(=O)CO)O1 (stereo not given in full) 3.96%, O=c1cc(-c2ccccc2)oc2cccc(O)c12 -7.41%, COC(=O)CC1C(C)(C)C2(O)OC34CC2C(=O)[C@@]1(C)C3CC[C@]1(C)C4=CC(=O)OC1c1ccoc1 (stereo not given in full) 3.07%, CC1CC2C3CCC4=CC(=O)C=C[C@]4(C)[C@@]3(Cl)C(O)C[C@]2(C)C1(OC(=O)c1ccco1)C(=O)CCl (stereo not given in full) -1.69%, S=c1ccss1 2.5% [at 38.3 µM], CC1(C)C(O)C=C[C@@]2(C)C1CC(=O)O[C@@]1(C)C3=CC(=O)OC(c4ccoc4)[C@]3(C)CCC21 (stereo not given in full) 3.84%, COc1cc(O)cc(OC)c1OC 3.15% [at 38.3 µM], CC1CC[C@@]23CCC4(C)[C@@]5(C)CCC6C(C)(C)C(O)CC[C@@]6(C)C5C=C[C@@]4(OC2=O)C3C1C (stereo not given in full) -0.266% [at 38.3 µM], CC1(C)CC[C@]2(C(=O)O)CC[C@@]3(C)C(=CCC4[C@@]5(C)CCC(O)[C@@](C)(CO)C5CC[C@@]43C)C2C1 (stereo not given in full) -0.424% [at 38.3 µM], COC(=O)c1cc(OC)c(=O)c2c(OC)c(OC)ccc2c1 3.18%, COc1ccc(C2CC(=O)c3ccc(OC)cc3O2)cc1 (stereo not given) 1.32% [at 38.3 µM], CCOC(=O)C(Cc1ccc(O)cc1)NC(C)=O (stereo not given) 5.52%, COc1ccc(C(=O)c2ccc(O)cc2)c(O)c1O 1.32% [at 38.3 µM], CC(C)=CCOc1cc2oc(=O)ccc2cc1O 2.8%

Source: PubChem BioAssay (NCATS)
